From PubChem BioAssay AID1778 (Sanford-Burnham Center for Chemical Genomics, 2009) come the findings set out here.

Hit rate of the full screen: of about 290,000 compounds, about 260 (0.09%) were called active. The list comes from a sample in which actives are over-represented; it also holds similar structures and randomly drawn compounds. Potency and affinity values are given separately. A number with no mark means an inactive call. Cut-off read from the data, not from the text of the source: active = inhibition above about 50%; inactive = the rest.

In this experiment the target is Kappa-type opioid receptor (Homo sapiens) (UniProt P41145). In words: kappa opioid receptor blockers – cell-based, luminescence, uHTS (AID 1778). As to conditions: KOR beta-arrestin recruitment, antagonist mode, hits give high values; at 10 µM unless noted. A general note: Recruitment of arrestin is a read-out of receptor activation apart from second messengers.
Kappa-type opioid receptor (Homo sapiens), sequence (P41145 whole entry, looked up): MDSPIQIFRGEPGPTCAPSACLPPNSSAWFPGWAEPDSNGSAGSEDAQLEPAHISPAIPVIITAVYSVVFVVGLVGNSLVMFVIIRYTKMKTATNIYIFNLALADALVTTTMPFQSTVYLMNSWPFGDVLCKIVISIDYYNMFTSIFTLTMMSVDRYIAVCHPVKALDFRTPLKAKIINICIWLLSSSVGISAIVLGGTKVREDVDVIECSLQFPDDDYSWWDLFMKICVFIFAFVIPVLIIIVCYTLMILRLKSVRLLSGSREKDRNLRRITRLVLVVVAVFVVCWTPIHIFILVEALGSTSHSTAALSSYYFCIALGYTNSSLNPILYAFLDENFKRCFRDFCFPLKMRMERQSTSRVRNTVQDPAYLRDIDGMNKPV
The term inhibition denotes the drop in the measured response relative to a control, in per cent. Take `O=C(NNC(=O)c1ccccc1[N+](=O)[O-])c1ccccn1`: the inhibition is -1.3% [at 20 µM].

For `CCc1nnc(NC(=O)c2c(OC)cccc2OC)s1`, the inhibition was -5.6%.

For `CCOc1ccc(C(=O)NC2CC3CCCC(C2)N3CC(C)C)cc1` (configuration not stated), the inhibition is -39%.

In the case of `O=[N+]([O-])c1cc(CN2CCN(c3ccccc3)CC2)c(O)c2ncccc12`, the inhibition is 12% [at 20 µM].

For the compound `C/C(=N\Nc1nc2ccccc2[nH]1)c1ccc(C)o1`, the inhibition was 33.8%.

Turning to `N#CCC(=O)NNC(=S)NC(=O)C(c1ccccc1)c1ccccc1`, the inhibition was -32.2% [at 20 µM].

In the case of `O=C(CCCCCN1C(=O)c2ccccc2C1=O)Oc1ccc2c3c(c(=O)oc2c1)CCC3`, the inhibition is -61.9%.

For `CN1N=C(C(=O)N2CCc3c([nH]c4ccccc34)C2c2ccccc2Cl)CCC1=O` (configuration not stated), the inhibition is -7%.

Turning to `COc1ccc(OCc2nnc(SCC(=O)Nc3ccccc3C#N)o2)cc1`, the inhibition is -9.7%.

In the case of `COC(=O)c1cc(C(=O)NCC2CCCCC2)cc([N+](=O)[O-])c1`, the inhibition is 7.5%.

Turning to `Cc1ccnc(NC(=O)c2sc3cc(Cl)ccc3c2Cl)c1`, the inhibition was 9.3%.

Take `C=C1C(=O)O[C@@H]2C[C@@H](C)[C@@H]3C=CC(=O)[C@@]3(C)[C@@H](OC(C)=O)[C@H]12`: the inhibition was 26.1%.

Regarding `COc1ccc(CC(=O)Nc2ccc(OC)nc2)cc1`, the inhibition was 35.7%.

For the compound `C/C(=N\NC(=O)Cc1ccc(Cl)cc1)c1ccccc1O`, the inhibition is -29.7% [at 20 µM].

Take `Cc1ccc(NC(=S)NCCCN2CCOCC2)cc1`: the inhibition was 6.6%.

As for `CNc1ncnc(Sc2ccc(Cl)cc2)c1[N+](=O)[O-]`, the inhibition was 8.9%.

Turning to `COc1ccc(NC(=O)/C(Cl)=C(/Cl)S(=O)(=O)Cc2ccc(C)cc2)cn1`, the inhibition was 47.9%.

In the case of `Cc1ccc(S(=O)(=O)Nc2cccc3ncccc23)cc1`, the inhibition is 14.1%.

In the case of `COc1ccc(C)cc1N(C(=O)c1ccco1)C(C(=O)NC1CCCC1)c1ccc(N2CCOCC2)cc1` (configuration not stated), the inhibition was 5.8%.

As to `CCCCCn1c(SCCCC)nc2c1c(=O)[nH]c(=O)n2C`, the inhibition is -43.8%.

Regarding `O=C(CN1C(=O)S/C(=C\c2ccc(F)cc2)C1=O)NCCCn1ccnc1`, the inhibition was 1.3%.

Regarding `CCc1nnc(NC(=O)CSc2nnc(CNc3cccc(Cl)c3)n2CC)s1`, the inhibition was -7.1%.

`Oc1ccc(N=Nc2c(O)ccc3ccccc23)cc1`: the inhibition is 32%.

For the compound `Cc1ccc(C(=O)Nc2nnc(-c3ccco3)o2)cc1C`, the inhibition was 40.8%.

For `COc1ccc(N2CCN(CCCNC(=O)C(=O)c3c(C)[nH]c4ccccc34)CC2)cc1`, the inhibition is 15.4%.

As for `O=C(Nc1ccc(CN2CCS(=O)(=O)CC2)cc1)c1ccccc1`, the inhibition is 0.1%.

In the case of `CCOC(=O)C(=O)N1CCC(Cc2ccccc2)CC1`, the inhibition is 31.7%.

As for `Nc1c2c(nc3sc4c(c13)CCCC4)-c1ccccc1CC2`, the inhibition is 9.5%.

Consider `O=C1C(Oc2ccccc2)C(c2ccc3c(c2)OCO3)N1CCc1ccc(F)cc1` (configuration not stated), for which the inhibition was 64% (active).

Turning to `Oc1ccc(N=Nc2ccc3c(c2)OCCO3)c(O)c1`, the inhibition is 34.9%.

Consider `COc1ccc(N2CCN(CCCNC(=O)Cn3c(=O)c4cccn4c4ccccc43)CC2)cc1`, for which the inhibition was 47.8%.

For the compound `Cc1ccc(N2CCCn3c2nc2c3c(=O)n(CCN3CCOCC3)c(=O)n2C)cc1`, the inhibition is -16.1%.

As to `CC1(C)CC(=O)C(N=Nc2cccc(S(=O)(=O)N3CCOCC3)c2)=C(O)C1`, the inhibition is -0.5%.

Turning to `O=Cc1s/c(=N\S(=O)(=O)c2ccccc2)n(CCCCl)c1Cl`, the inhibition is -16.2%.

As to `COC(=O)c1ccc(N/N=C/c2cc([N+](=O)[O-])cc(OC)c2O)cc1`, the inhibition is -4.6%.

On to `COc1ccc(C(=O)/C=C/C(=O)N(Cc2ccc3c(c2)OCO3)C(C(=O)NC2CCCCC2)c2ccncc2)c(O)c1` (configuration not stated), for which the inhibition was 15.5%.

On to `C/C(=N/NC(=O)c1ccccn1)c1ccc(O)cc1`, for which the inhibition is 12.9%.

With `Cc1ccc(-c2cc(C(=O)Nc3cc(C)ccc3C)[nH]n2)c(O)c1`, the inhibition was 9.1%.

For `COc1ccc(-c2nc(C)sc2CC(=O)O)cc1`, the inhibition is -5.7%.

With `C(=C\c1ccccc1)/CSc1ccccn1`, the inhibition is -4.7%.

With `Cn1c(=O)[nH]c(=O)c2c1nc(NCCN)n2CCOc1ccccc1`, the inhibition is -30.9% [at 20 µM].

With `COc1ccc(-c2cc(C(=O)N/N=C/c3cccnc3)c3cc(C)cc(C)c3n2)cc1`, the inhibition was 1.8%.

Take `O=C1c2ccccc2C(=O)N1c1ncc(Cc2ccc(Cl)cc2)s1`: the inhibition is -50.6%.

In the case of `COc1ccc(/C=C/C(=O)OCC(=O)N2CC(=O)Nc3ccccc32)cc1S(=O)(=O)N1CCOCC1`, the inhibition was -27.5%.

Regarding `COCc1cc(=O)[nH]c(Nc2nc3ccccc3o2)n1`, the inhibition is 14.7%.

As for `Cc1c(C(=O)Nc2ccc3c(c2)OCO3)oc2ccccc12`, the inhibition is -1.2%.

In the case of `COc1cccc2sc(Nc3nc(-c4cc5ccccc5oc4=O)cs3)nc12`, the inhibition is -2.1%.

For `COc1cccc(CN2CCN(C(=O)c3oc4c(F)cccc4c3C)CC2=O)c1`, the inhibition was -26.9% [at 20 µM].

Consider `Cc1ccc(CNC(=O)C2CCCN(c3nc4ccccc4o3)C2)cc1` (configuration not stated), for which the inhibition was -1.2%.

Turning to `CS(=O)(=O)c1ccc2nc(NC(=O)c3ccc(Cl)cc3)sc2c1`, the inhibition is -55% [at 20 µM].

Regarding `O=C1COc2ccc(-c3csc(=Nc4ccc(OC(F)F)cc4)n3CC3CCCO3)cc2N1` (configuration not stated), the inhibition is 14.3%.

Take `Cc1c(N=c2scc(-c3ccccc3)n2C)c(=O)n(-c2ccccc2)n1C`: the inhibition is 16.6%.

As to `O=C(Nc1nnc(-c2ccco2)o1)c1ccc2ccccc2c1`, the inhibition is 89.7% (active).

Turning to `Cc1cc(NS(=O)(=O)c2ccc(NC(=O)c3ccc(Cl)cc3Cl)cc2)no1`, the inhibition is -5.5%.

For the compound `CCN1CCN(C(=S)c2ccc(Cl)cc2)CC1`, the inhibition is 12.5%.

`CN(C)c1nc(=NCc2ccco2)ss1`: the inhibition was 83.2% (active).

Take `CCOCCCNC(=O)C(c1ccc(C)cc1)N(Cc1ccc2c(c1)OCO2)C(=O)CNC(C)=O` (configuration not stated): the inhibition is -0.2%.
